# Experimental data from PubChem BioAssay (NCI).
# Compounds without any hit were thinned out: in the full panel of roughly 83,000, 20% have a hit.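 The test compound was applied at a single concentration to cells in 96-well plates for 48 hours, and percent growth was recorded.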 Values without a mark were called inactive. The source made the active and inactive calls. How the source made its calls: active means growth percent below 10; inactive means the rest.
# Key:
# Test in all cases: NCI-60 one-dose screen, 48 h (100 = growth as untreated, 0 = no growth, -100 = all killed)
# Conditions in all cases: 10 µM unless noted
# NCI-H23 lung = system: NCI-H23 lung
# NCI-H226 lung = system: NCI-H226 lung
# NCI-H322M lung = system: NCI-H322M lung
# HOP-62 NSCLC = system: HOP-62 NSCLC
# NCI-H460 lung = system: NCI-H460 lung
# HOP-92 NSCLC = system: HOP-92 NSCLC
# NCI-H522 lung = system: NCI-H522 lung
# A549/ATCC NSCLC = system: A549/ATCC NSCLC
# 786-0 renal = system: 786-0 renal
# COLO 205 colon = system: COLO 205 colon
Structure (SMILES),growth (NCI-H23 lung),growth (NCI-H226 lung),growth (NCI-H322M lung),growth (HOP-62 NSCLC),growth (NCI-H460 lung),growth (HOP-92 NSCLC),growth (NCI-H522 lung),growth (A549/ATCC NSCLC),growth (786-0 renal),growth (COLO 205 colon)
CCN(CC)CCCC(C)Nc1ccnc2cc(Cl)c(SCc3ccccc3)cc12 (stereo not given),-17.1% (active),24.2%,-28.9% (active),-72.2% (active),-54.9% (active),-43.1% (active),-69.6% (active),-23.1% (active),-93.3% (active),-89.5% (active)
O=[N+]([O-])c1cc([N+](=O)[O-])c(C(F)(F)F)cc1NN=C(c1ccc(O)cc1)c1ccc(O)cc1,-15.7% (active),78.6%,113%,-55.4% (active),-37.8% (active),108%,-61.5% (active),-60.4% (active),-27.5% (active),-11% (active)
CCOC(=O)c1cc(C#N)n2ncc3ccccc3c12,94.1%,91.2%,102%,90.8%,101%,80.7%,93.3%,100%,95.7%,118%
Cn1c(=O)c(C#N)c(-c2ccco2)n2c(S(=O)(=O)Cc3ccccc3)nnc12,94.3%,122%,89.1%,104%,79.9%,92.8%,81.2%,92.8%,81.1%,111%
CCOC(=O)c1c[nH]c2cc(OCC3CC3)c(OCC3CC3)cc2c1=O,110%,106%,100%,109%,103%,116%,95.5%,109%,120%,113%
O=C1CC(C(F)(F)F)Cc2nc3ccc(Br)cc3cc21 (stereo not given),83.3%,87.6%,78.2%,87.1%,87.8%,85.8%,84.8%,91.8%,96.4%,100%
COc1ccc(C(=O)c2nccc3cc(OC)c(OC)cc23)cc1OC,51.9%,97%,120%,95.3%,103%,78.5%,33.4%,98.3%,109%,126%
C=C(C)[C@@H]1CC[C@]2(C(N)=O)CC[C@]3(C)[C@H](CC[C@@H]4[C@@]5(C)CC[C@H](O)C(C)(C)[C@@H]5CC[C@]43C)[C@@H]12,-27.1% [100 µM] (active),-50.5% [100 µM] (active),-58.9% [100 µM] (active),-72.2% [100 µM] (active),-37.5% [100 µM] (active),-62.8% [100 µM] (active),-53.8% [100 µM] (active),-69.3% [100 µM] (active),-72.2% [100 µM] (active),-66.2% [100 µM] (active)
O=C(Oc1ccc(Cl)cc1[N+](=O)[O-])Oc1ccc(Cl)cc1[N+](=O)[O-],105%,117%,122%,113%,111%,93.4%,104%,99.2%,119%,122%
CCCN1CC(c2ccc(OC)c(OC)c2)=C(c2cn(C(=O)OCC)c3ccccc23)C1=O,65.8%,76.8%,90.6%,45.9%,37.1%,26.2%,24%,46.3%,54.6%,41.7%
CC1(C)CC[C@]2(C(N)=O)CC[C@]3(C)C(=CC[C@@H]4[C@@]5(C)C/C(=C/c6ccncc6)C(=O)C(C)(C)[C@@H]5CC[C@]43C)[C@@H]2C1,-34.4% [100 µM] (active),-48.3% [100 µM] (active),-100% [100 µM] (active),-63.3% [100 µM] (active),-48.9% [100 µM] (active),-64.7% [100 µM] (active),-67.4% [100 µM] (active),-54.2% [100 µM] (active),-41.2% [100 µM] (active),-55.3% [100 µM] (active)
O=C(N/N=C\c1cc(Cl)ccc1O)N/N=C/c1cc(Cl)ccc1O,45.7%,73%,74.7%,54%,16.1%,21%,14%,26.2%,78%,46.3%
